The record followed here is PubChem BioAssay (EPA / NIEHS).

Structures are written as SMILES. The source made the active and inactive calls. Rule for the calls: active = hit-call score of the fitted dose curve at least 0.9, where 1 is the maximum; inactive = score below 0.9.

Conditions in all cases: mRNA level, 48 h; actives raise or lower the signal
Read-out in one experiment: CYP4A11 (gene 1579)
Nature of the experiment: LTEA_HepaRG_CYP4A11: Life Technologies and Expression Analysis (LTEA) Assay for CYP4A11 using HepaRG (AID 2283486). A digest of the protocol:
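Human hepatic HepaRG cultures receive duplicate 48 h exposures across a concentration-response series topping at 100 uM. Expression changes in CYP4A11 are measured by qRT-PCR relative to DMSO controls.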

Read-out in experiment [1]: Cytochrome P450 3A4 (Homo sapiens) (UniProt P08684)
Nature of the experiment: LTEA_HepaRG_CYP3A4: Life Technologies and Expression Analysis (LTEA) Assay for CYP3A4 using HepaRG (AID 2283487). A digest of the protocol: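 Differentiated HepaRG cells, plated 48 h, then dosed 48 h in serum-free induction medium with 0.5% DMSO, 8 half-log concentrations up to 100 uM, duplicate. CYP3A4 mRNA by qRT-PCR, normalized to ACTB/GAPDH/POLR2A; bidirectional fit versus DMSO.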

Read-out in experiment [2]: DNA damage-inducible transcript 3 (DDIT3), DDIT3 (gene 1649)
Nature of the experiment: LTEA_HepaRG_DDIT3: Life Technologies and Expression Analysis (LTEA) Assay for DNA damage-inducible transcript 3 (DDIT3) using HepaRG (AID 2283488). The essentials: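 Differentiated human HepaRG cells in serum-free induction medium were exposed in duplicate for 48 h to 8 concentrations (top 100 uM, half-log steps, 0.5% DMSO). DDIT3 mRNA measured by TaqMan qRT-PCR, normalized to ACTB/GAPDH/POLR2A; bidirectional fit versus DMSO.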

Read-out in experiment [3]: Pro-epidermal growth factor (Homo sapiens) (UniProt P01133)
Nature of the experiment: LTEA_HepaRG_EGF: Life Technologies and Expression Analysis (LTEA) Assay for Epidermal growth factor (EGF) using HepaRG (AID 2283489). The essentials:
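Concentration-response mRNA assay: HepaRG cells dosed 48 h (max 100 uM, 0.5% DMSO), EGF measured by qRT-PCR and normalized to ACTB/GAPDH/POLR2A.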

Read-out in experiment [4]: Early growth response protein 1 (EGR1) transcription factor, EGR1 (gene 1958)
Nature of the experiment: LTEA_HepaRG_EGR1: Life Technologies and Expression Analysis (LTEA) Assay for Early growth response protein 1 (EGR1) transcription factor using HepaRG (AID 2283490). The essentials: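 Read-out is EGR1 mRNA level by qRT-PCR, normalized to three housekeeping genes and analysed for gain or loss of signal against 0.5% DMSO. Source cells: human HepaRG, treated 48 h at up to 100 uM in half-log dilutions.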

Read-out in experiment [5]: Ezrin (EZR), EZR (gene 7430)
Nature of the experiment: LTEA_HepaRG_EZR: Life Technologies and Expression Analysis (LTEA) Assay for Ezrin (EZR) using HepaRG (AID 2283491). A digest of the protocol: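 EZR transcript levels came from Fluidigm qRT-PCR and were normalized to three housekeeping genes after 48 h chemical exposure of HepaRG cells. Dosing used an 8-point half-log series with a 100 uM top concentration in 0.5% DMSO, tested in duplicate; both directions were fitted versus vehicle.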

Read-out in experiment [6]: Cytochrome P450 3A7 (Homo sapiens) (UniProt P24462)
Nature of the experiment: LTEA_HepaRG_CYP3A7: Life Technologies and Expression Analysis (LTEA) Assay for CYP3A7 using HepaRG (AID 2283492). A digest of the protocol: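 qRT-PCR of CYP3A7 in HepaRG lysates after 48 h treatment; concentration-response (8 points, max 100 uM) analysed bidirectionally relative to 0.5% DMSO controls.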

Read-out in another experiment: CYP3A5 (gene 1577)
Nature of the experiment: LTEA_HepaRG_CYP3A5: Life Technologies and Expression Analysis (LTEA) Assay for CYP3A5 using HepaRG (AID 2283493). The essentials: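 Differentiated HepaRG cells in serum-free induction medium were dosed 48 h with test chemicals (8-point half-log series, top 100 uM, 0.5% DMSO, duplicate). CYP3A5 mRNA measured by qRT-PCR, normalized to ACTB, GAPDH, POLR2A; bidirectional fit versus DMSO.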

Read-out in experiment [7]: Fatty Acid-Binding Protein 1 (FABP1), FABP1 (gene 2168)
Nature of the experiment: LTEA_HepaRG_FABP1: Life Technologies and Expression Analysis (LTEA) Assay for Fatty Acid-Binding Protein 1 (FABP1) using HepaRG (AID 2283494). The essentials:
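HepaRG, 48 h post-plating switched to serum-free induction medium, then dosed 48 h (duplicate, 8 pts, ≤100 uM, 0.5% DMSO). RNA → Fluidigm TaqMan qRT-PCR, FABP1 normed to ACTB/GAPDH/POLR2A. Bidirectional curve fit vs DMSO.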

Read-out in experiment [8]: Cytochrome P450 4A22 (Homo sapiens) (UniProt Q5TCH4)
Nature of the experiment: LTEA_HepaRG_CYP4A22: Life Technologies and Expression Analysis (LTEA) Assay for Cytochrome P450 4A22 (CYP4A22) using HepaRG (AID 2283495). A digest of the protocol: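 Concentration-response (8 points, max 100 uM, 0.5% DMSO) in human HepaRG liver cells after 48 h exposure. CYP4A22 mRNA by TaqMan qRT-PCR with housekeeping-gene normalization.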

Read-out in experiment [9]: Cytochrome P450 7A1 (Homo sapiens) (UniProt P22680)
Nature of the experiment: LTEA_HepaRG_CYP7A1: Life Technologies and Expression Analysis (LTEA) Assay for Cytochrome P450 7A1 (CYP7A1) using HepaRG (AID 2283496). A digest of the protocol: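 Gene expression endpoint in human HepaRG liver cells treated for 48 h with test chemicals (up to 100 uM, 0.5% DMSO). Values come from bidirectional concentration-response fitting versus DMSO.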

Read-out in experiment [10]: Glutathione S-Transferase (GSTA2), GSTA2 (gene 2939)
Nature of the experiment: LTEA_HepaRG_GSTA2: Life Technologies and Expression Analysis (LTEA) Assay for Glutathione S-Transferase (GSTA2) using HepaRG (AID 2283497). The essentials: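 HepaRG, 48 h dosing, 8-pt half-log CRC from 100 uM, 0.5% DMSO vehicle, n=2; RNA → Fluidigm TaqMan qRT-PCR; GSTA2 vs ACTB/GAPDH/POLR2A; gain/loss fit vs DMSO.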

Read-out in experiment [11]: growth arrest and DNA damage 45 (GADD45G), GADD45G (gene 10912)
Nature of the experiment: LTEA_HepaRG_GADD45G: Life Technologies and Expression Analysis (LTEA) Assay for growth arrest and DNA damage 45 (GADD45G) using HepaRG (AID 2283499). The essentials: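 Concentration-response in HepaRG: 48 h dosing, 0.5% DMSO, highest level 100 uM. GADD45G expression by qRT-PCR, normalised to endogenous controls; bidirectional fit to DMSO.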

Read-out in experiment [12]: Glutamate-cysteine ligase regulatory (GCLM), GCLM (gene 2730)
Nature of the experiment: LTEA_HepaRG_GCLM: Life Technologies and Expression Analysis (LTEA) Assay for Glutamate-cysteine ligase regulatory (GCLM) using HepaRG (AID 2283500). A digest of the protocol:
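Differentiated human HepaRG cells exposed 48 h in serum-free induction medium to 8-point half-log concentrations (top 100 uM, 0.5% DMSO), in duplicate. GCLM mRNA quantified by qRT-PCR, normalized to ACTB, GAPDH, POLR2A; bidirectional fitting versus DMSO.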

Read-out in experiment [13]: Heat shock 70 kDa protein 1 (HSPA1A), gene 3303
Nature of the experiment: LTEA_HepaRG_HSPA1A: Life Technologies and Expression Analysis (LTEA) Assay for Heat shock 70 kDa protein 1 (HSPA1A) using HepaRG (AID 2283502). The essentials: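 Differentiated human HepaRG cells in serum-free induction medium were exposed in duplicate for 48 h to eight concentrations (top 100 uM, half-log steps, 0.5% DMSO). HSPA1A mRNA was quantified by qRT-PCR, normalized to ACTB, GAPDH and POLR2A, and fitted bidirectionally against DMSO.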

Read-out in experiment [14]: Hypoxia-inducible factor 1-alpha (Homo sapiens) (UniProt Q16665)
Nature of the experiment: LTEA_HepaRG_HIF1A: Life Technologies and Expression Analysis (LTEA) Assay for Hypoxia-inducible factor 1 (HIF1A) Trancription factor using HepaRG (AID 2283503).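 Note: HIF1A transcript by TaqMan qRT-PCR normalized to ACTB GAPDH and POLR2A.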 A digest of the protocol: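 HepaRG, 48 h exposure, 8-pt half-log series from 100 uM, 0.5% DMSO vehicle, duplicates. Readout: HIF1A transcript by qRT-PCR (Fluidigm array), housekeeping-normalised. Bidirectional curve fit vs DMSO baseline.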

Read-out in the next experiment: HGF (gene 3082)
Nature of the experiment: LTEA_HepaRG_HGF: Life Technologies and Expression Analysis (LTEA) Assay for Hepatocyte Growth Facto (HGF) using HepaRG (AID 2283505). A digest of the protocol:
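Using HepaRG monolayers kept in 0.5% DMSO, chemicals were tested in duplicate over eight half-log concentrations from 100 uM for 48 h. Endpoint: HGF mRNA change relative to DMSO, normalized to ACTB/GAPDH/POLR2A.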

Read-out in experiment [15]: Glutamate-cysteine ligase catalytic (GCLC), GCLC (gene 2729)
Nature of the experiment: LTEA_HepaRG_GCLC: Life Technologies and Expression Analysis (LTEA) Assay for Glutamate-cysteine ligase catalytic (GCLC) using HepaRG (AID 2283498). A digest of the protocol: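 Read-out is GCLC transcript level by Fluidigm-based TaqMan qRT-PCR, normalized to three housekeeping genes and fitted in both directions relative to 0.5% DMSO. Human HepaRG cells received chemicals for 48 h, up to 100 uM.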

Read-out in experiment [16]: 3-Hydroxy-3-Methylglutaryl-CoA Synthase 2 (HMGCS2), HMGCS2 (gene 3158)
Nature of the experiment: LTEA_HepaRG_HMGCS2: Life Technologies and Expression Analysis (LTEA) Assay for 3-Hydroxy-3-Methylglutaryl-CoA Synthase 2 (HMGCS2) using HepaRG (AID 2283504). The essentials: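 This steatosis marker was read as HMGCS2 mRNA change in HepaRG cells treated 48 h with up to 100 uM chemical. Normalisation used housekeeping genes; activity in either direction was fitted relative to 0.5% DMSO vehicle.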

Read-out in experiment [17]: Glutathione S-transferase M3 (GSTM3), GSTM3 (gene 2947)
Nature of the experiment: LTEA_HepaRG_GSTM3: Life Technologies and Expression Analysis (LTEA) Assay for Glutathione S-transferase M3 (GSTM3) using HepaRG (AID 2283501). The essentials:
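Expression of GSTM3 is determined by qRT-PCR in human liver HepaRG cells treated 48 h with an 8-point half-log range from 100 uM in 0.5% DMSO.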

Chain of Hypoxia-inducible factor 1-alpha (Homo sapiens) (Q16665 whole entry, looked up): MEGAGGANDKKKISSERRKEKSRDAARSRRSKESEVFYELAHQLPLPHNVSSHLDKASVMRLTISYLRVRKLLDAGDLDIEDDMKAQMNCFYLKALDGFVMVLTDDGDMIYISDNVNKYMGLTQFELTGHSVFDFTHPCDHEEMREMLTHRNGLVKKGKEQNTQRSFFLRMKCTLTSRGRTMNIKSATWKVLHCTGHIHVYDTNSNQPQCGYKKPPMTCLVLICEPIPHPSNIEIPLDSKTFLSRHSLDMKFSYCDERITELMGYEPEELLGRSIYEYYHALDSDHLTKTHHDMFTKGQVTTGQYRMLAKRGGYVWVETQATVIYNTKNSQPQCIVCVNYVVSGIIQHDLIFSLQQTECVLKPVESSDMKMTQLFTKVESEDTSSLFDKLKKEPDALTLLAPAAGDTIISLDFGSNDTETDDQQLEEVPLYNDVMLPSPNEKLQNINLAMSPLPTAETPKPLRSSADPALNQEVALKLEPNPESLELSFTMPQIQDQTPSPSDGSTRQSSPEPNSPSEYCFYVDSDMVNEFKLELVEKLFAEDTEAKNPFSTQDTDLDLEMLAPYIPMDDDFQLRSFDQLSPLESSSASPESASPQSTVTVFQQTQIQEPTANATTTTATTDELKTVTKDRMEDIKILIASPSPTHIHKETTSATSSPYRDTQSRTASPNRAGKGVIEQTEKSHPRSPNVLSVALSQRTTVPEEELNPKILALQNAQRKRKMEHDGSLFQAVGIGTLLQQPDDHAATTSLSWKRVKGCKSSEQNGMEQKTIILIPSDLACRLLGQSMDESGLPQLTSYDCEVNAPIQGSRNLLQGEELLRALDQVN
Chain of Cytochrome P450 3A4 (Homo sapiens) (P08684 whole entry, looked up): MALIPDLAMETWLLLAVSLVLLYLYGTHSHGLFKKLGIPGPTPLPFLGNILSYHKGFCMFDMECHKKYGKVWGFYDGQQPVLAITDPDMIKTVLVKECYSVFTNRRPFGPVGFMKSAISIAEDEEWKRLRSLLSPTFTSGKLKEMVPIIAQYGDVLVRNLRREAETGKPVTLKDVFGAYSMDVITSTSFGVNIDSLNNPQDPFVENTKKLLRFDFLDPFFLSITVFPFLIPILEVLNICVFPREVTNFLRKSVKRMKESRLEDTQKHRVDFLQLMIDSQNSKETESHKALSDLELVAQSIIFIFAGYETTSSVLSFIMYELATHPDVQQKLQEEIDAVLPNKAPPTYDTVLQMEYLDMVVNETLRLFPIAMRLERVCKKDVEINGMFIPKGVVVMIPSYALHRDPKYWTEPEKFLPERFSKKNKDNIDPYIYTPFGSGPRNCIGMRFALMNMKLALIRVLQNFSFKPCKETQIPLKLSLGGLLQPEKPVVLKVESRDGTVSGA
Chain of Cytochrome P450 3A7 (Homo sapiens) (P24462 whole entry, looked up): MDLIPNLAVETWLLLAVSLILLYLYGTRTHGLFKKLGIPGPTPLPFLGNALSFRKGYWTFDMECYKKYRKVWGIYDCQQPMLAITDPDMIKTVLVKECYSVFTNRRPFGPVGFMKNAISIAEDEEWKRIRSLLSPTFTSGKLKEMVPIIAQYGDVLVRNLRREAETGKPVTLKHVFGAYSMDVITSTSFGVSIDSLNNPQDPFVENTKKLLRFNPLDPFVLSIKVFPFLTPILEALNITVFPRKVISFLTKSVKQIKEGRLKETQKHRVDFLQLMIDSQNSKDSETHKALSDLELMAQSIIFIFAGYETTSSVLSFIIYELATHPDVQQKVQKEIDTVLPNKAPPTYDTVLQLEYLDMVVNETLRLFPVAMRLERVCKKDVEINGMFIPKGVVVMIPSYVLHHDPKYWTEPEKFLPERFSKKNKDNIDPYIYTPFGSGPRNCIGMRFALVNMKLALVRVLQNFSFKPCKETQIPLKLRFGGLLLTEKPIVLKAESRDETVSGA

By AC50 is commonly meant the midpoint of the concentration-response curve, whichever way the signal moves. On to `ClC(Cl)=C(c1ccc(Cl)cc1)c1ccc(Cl)cc1`, for which the result (in the experiment with CYP4A11 (gene 1579); in [2]; in [3]; in experiment [4]; in [5]; in the experiment with CYP3A5 (gene 1577)) was inactive. The outcome in [8], in experiment [9], in experiment [10], in [11], in experiment [12] and in experiment [13] was inactive. Further, the outcome (in experiment [14]; with HGF (gene 3082)) was inactive. Further, the AC50 is 7.4 µM (active) in experiment [1], 8.96 µM (active) in experiment [6] and 50 µM (active) in experiment [7].

As to `O=C(NC(=O)c1cc(F)c(F)cc1Cl)Nc1cc(F)ccc1N1CCC(C(=O)O)CC1`, the AC50 with CYP4A11 (gene 1579) was 6.34 µM (active); in experiment [8], 7.84 µM (active); in [9], 6.6 µM (active); in experiment [16] it was 20.3 µM (active). The outcome in [1], in [2], in [3], in experiment [4], in experiment [5] and in experiment [6] was inactive. For the same compound, the call (with CYP3A5 (gene 1577); in [7]; in experiment [10]; in experiment [15]; in experiment [12]; in [13]) was inactive. The result (in experiment [14]; with HGF (gene 3082)) was inactive.

On to `Cc1cc(O)ccc1Cl`, for which the result (with CYP4A11 (gene 1579); in [1]; in [2]; in experiment [3]; in experiment [4]; in [5]) was inactive. Further, the compound was classed as inactive (in experiment [6]; in the experiment with CYP3A5 (gene 1577); in experiment [7]; in experiment [8]; in [9]; in experiment [10]). The outcome (in experiment [15]; in [12]; in experiment [13]; in [14]; in experiment [16]; with HGF (gene 3082)) was inactive.

Turning to `O=S(=O)(O)C(F)(F)C(F)(F)C(F)(F)C(F)(F)C(F)(F)C(F)(F)F`, the AC50 with CYP4A11 (gene 1579) is 22.8 µM (active); in [1], 34.9 µM (active); in experiment [6], 20.9 µM (active); in experiment [7] it was 9.02 µM (active); in [8] it was 25.1 µM (active); in experiment [11] it was 3.41 µM (active). Besides, the AC50 was 4.59 µM (active) in experiment [14] and 30.1 µM (active) in experiment [16]. The outcome (in experiment [2]; in experiment [3]; in [4]; in experiment [5]; in the experiment with CYP3A5 (gene 1577); in [9]) was inactive. For the same compound, the result (in [10]; in [12]; in [17]; in experiment [13]; in the experiment with HGF (gene 3082)) was inactive.

As for `N#Cc1ccc(N(CC(N)=O)CC(F)(F)F)cc1C(F)(F)F`, the result (in the experiment with CYP4A11 (gene 1579); in experiment [1]; in [2]; in experiment [3]; in experiment [4]; in [5]) was inactive. The result (in [6]; in the experiment with CYP3A5 (gene 1577); in experiment [8]; in experiment [10]; in experiment [15]; in [12]) was inactive. Besides, the outcome (in experiment [17]; in experiment [13]; in experiment [14]; in [16]; with HGF (gene 3082)) was inactive. Also, the AC50 in experiment [7] was 2.3 µM (active); in experiment [9] it was 0.622 µM (active).
